ELG1 genotox – qHTS screen for small molecules that induce genotoxicity in human embryonic kidney (HEK293T) cells expressing luciferase-tagged ELG1; HEK293T ELG1-luciferase reporter, luminescence, 16 h; Potency, µM (top dose mostly 46 µM), for inactives: at the top dose activity change, positive = activation, hits mostly activators; AID 504466, 2011; actives 1.3% (n = 330,000); note: % of control where 0% means no effect; nearly all actives have a fitted effect of over 60% in size
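Step 1: seed 2,000 HEK293T ELG1-luciferase cells per well. Step 2: add compound or DMSO, incubate 16 hr at 37 °C. Step 3: ONE-Glo, 30 min at room temperature, read luminescence.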
SMN2 splice up – qHTS Assay for Enhancers of SMN2 Splice Variant Expression | AID 1458, 2008 | HEK293 SMN2-luciferase splicing reporter, luminescence, 30-36 h | actives 2.8% (n = 210,000) | Potency, µM (series often up to 46.1 µM), inactives show at the highest dose activity change, positive = activation, actives largely listed as activators; note: % of control where 0% means no effect; nearly all actives have a fitted effect of over 55% in size
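HEK293 cells carry an SMN2 minigene-luciferase reporter in which exon 7 inclusion puts luciferase in frame. Cells were seeded at 2000 cells/well, attached for 10-12 hours, then exposed to compounds for 30-36 hours at 37C before ONE-Glo luminescence.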
Rab9 prom act – qHTS Assay for Rab9 Promoter Activators; Potency, µM (highest dose often 9.22 µM), for inactives: at the top dose activation, negative = inhibition, most hits filed as activators; actives 2.8% (n = 320,000); Huh7 Rab9 promoter-luciferase reporter, luminescence, 24 h; note: % of control where 0% means no effect; nearly all actives have a fitted effect of over 60% in size
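Measured in stably transfected Huh7 cells bearing a Rab9 promoter–luciferase construct: 24 h compound treatment at 37 °C, followed by luminescence detection.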
FLuc modulator – qHTS profiling assay for firefly luciferase inhibitor/activator using purifed enzyme and Km concentrations of substrates (counterscreen for miR-21 project); Potency, µM (doses to about 57.5 µM), without a hit: at the top dose activity change, negative = inhibition, usual class: inhibitors; actives 6.9% (n = 360,000); AID 588342, 2011; purified FLuc, Km substrates, luminescence inhibition;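 note: plate controls were vehicle for no effect and reference inhibitor for full effect; nearly all actives have a fitted effect of over 55% in size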
Target sequence (P08659 whole entry, looked up): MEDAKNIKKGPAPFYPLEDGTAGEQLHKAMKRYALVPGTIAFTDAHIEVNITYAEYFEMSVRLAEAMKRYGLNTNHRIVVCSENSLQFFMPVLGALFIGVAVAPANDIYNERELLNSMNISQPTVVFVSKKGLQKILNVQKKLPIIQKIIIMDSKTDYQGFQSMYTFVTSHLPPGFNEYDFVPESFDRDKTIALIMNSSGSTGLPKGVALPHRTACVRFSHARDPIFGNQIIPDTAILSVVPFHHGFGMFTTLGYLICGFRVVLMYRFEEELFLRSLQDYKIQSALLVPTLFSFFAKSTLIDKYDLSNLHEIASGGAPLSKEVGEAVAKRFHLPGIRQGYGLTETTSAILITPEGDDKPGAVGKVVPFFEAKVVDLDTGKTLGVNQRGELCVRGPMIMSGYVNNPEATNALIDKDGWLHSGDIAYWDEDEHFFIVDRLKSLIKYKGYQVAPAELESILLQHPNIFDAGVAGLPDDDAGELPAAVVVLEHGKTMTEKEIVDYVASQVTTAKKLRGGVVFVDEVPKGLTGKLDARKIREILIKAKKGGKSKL
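Purified P. pyralis luciferase, 10 nM final, with Km-level 10 uM D-luciferin and 10 uM ATP in 50 mM Tris acetate pH 7.5, 10 mM Mg acetate, 0.01% Tween-20, 0.05% BSA; 6-point qHTS titration about 60 µM downward; luminescence read.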
NPC1 promoter act – qHTS Assay for NPC1 Promoter Activators; AID 485313, 2010; Potency, µM (top dose mostly 9.22 µM), without a hit: at the top dose activation, usual class: activators; actives 2.4% (n = 320,000); Huh7 NPC1 promoter luciferase reporter, 24 h; note: % of control where 0% means no effect; nearly all actives have a fitted effect of over 60% in size
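Luciferase expression driven by the NPC1 promoter was measured in stably transfected Huh7 cells after a 24 h compound incubation, using a luciferase reagent and a luminescence read.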
An asterisk follows results filed as active; ? = inconclusive; . = no result shown; [ ] = remark or other dose. A selection: hits, their analogues and other compounds. The true share with any hit is near 7.5%. Calls come from the whole dose curve; as a rule, active = well fitted curve in the direction sought with a large enough effect; inconclusive = small, poorly fitted or top-dose-only effect, or another doubt; inactive = no such curve, though single readings can be large; an effect the other way counts as inactive or inconclusive. Potency is the fitted concentration of half-maximal effect.

SMILES	ELG1 genotox	SMN2 splice up	Rab9 prom act	FLuc modulator	NPC1 promoter act
CC(C)n1cnc2c(Nc3ccc(C(=O)O)cc3)nc(Cl)nc21	?	.	18.5%	12µM*	?
Cc1cccc(C)c1OCc1cc(C(=O)N2CCC(c3ccccc3)CC2)no1	22.9%	.	?	?	?
CN(C)S(=O)(=O)c1ccc(C(=O)NCc2ccccc2)cc1	5.3%	0.2%	-0.2%	1.5%	-1.6%
CCCC(=O)Nc1nc2ccc(NC(=O)c3ccccc3F)cc2s1	-2.1%	.	-12.1%	-22.2%	-29.6%
CNC(=O)/C(=C\c1cccc(Oc2ccccc2)c1)NC(=O)c1ccccc1	0.2%	-16.0%	-4.4%	4.8%	-4.5%
Cc1ccc2nc(-c3ccc(N4CCOCC4)cc3)c(Nc3ccccc3C)n2c1	.	?	.	1.9µM*	.
COCC(C)n1c(C)cc(C(=O)CSc2nc(C)c(C)c(C)n2)c1C (stereo not given)	-4.5%	.	-6.8%	-19.4%	-6.8%
CC(C)Oc1ccc2c(=O)cc(-c3ccccc3)oc2c1	.	6.31µM*	.	.	.
COc1ccc(-n2cc(CN3CCCC3)c(-c3cccc(F)c3)n2)cc1	-1.4%	.	-6.0%	?	-3.2%
Cc1cccc(CSc2nnc(-c3ccco3)o2)c1	?	26.0%	15.8%	?	17.8%
CC(=O)O[C@@]1(C(C)=O)CCC2C3CC(C)C4=CC(=O)CC[C@@]4(C)C3CC[C@]21C (stereo not given in full)	.	-68.9%	.	.	.
CN1CCN(c2ccc(-c3cccc(NC(=O)COc4ccc(Cl)cc4)c3)nn2)CC1	2.06µM*	.	2µM*	1.07µM*	2.82µM*
Cn1cnc(S(=O)(=O)N2CCC(C(=O)NCc3ccccc3)CC2)c1	.	.	.	-4.8%	.
O=C(c1ccccc1)c1cc(-c2ccccc2)on1	2.06µM*	?	0.631µM*	0.213µM*	0.562µM*
Cc1cccc(C)c1OCc1cc(C(=O)N2CC3C[C@@H]4CC2C[C@H](C3)C4)no1	1.7%	.	1.58µM*	?	2µM*
COc1ccc(Nc2nc(NCc3ccco3)nc(N/N=C/c3ccc(O)cc3)n2)cc1	-6.9%	.	0.7%	15.1µM*	-1.2%
O=c1/c(=C/c2ccc([N+](=O)[O-])cc2)sc2n1CCCN=2	?	11.8%	3.55µM*	?	2.82µM*
CCOC(=O)N1CCN(C(=O)C2CCN(C(=O)c3ccc(C(C)(C)C)cc3)CC2)CC1	-0.3%	.	-10.2%	3.3%	0.8%
COc1cc(/C=c2\s/c(=C\C(=O)C(C)(C)C)[nH]c2=O)cc(OC)c1OC	-3.1%	-7.8%	-13.7%	-10.2%	-5.6%
O=C(c1ccc2c(c1)N(Cc1ccc(Cl)cc1)C(=O)c1ccccc1S2(=O)=O)N1CCc2ccccc21	.	-7.3%	.	-3.6%	.
O=C(O)c1cc(-c2ccccc2)nc(-c2ccccc2)c1	-0.6%	.	-2.1%	1.6%	0.7%
Cc1ccc(C(=O)NC2CCCCCC2)cc1S(=O)(=O)N1CCOCC1	?	.	29.2%	-18.9%	?
N#CCC(=O)Nc1ccc(C(=O)Nc2ccc3c(c2)OCO3)cc1	17.0%	.	26.4%	?	13.9%
COc1cccc(CNC(=O)c2ccc(Cn3c(SCc4ccccc4)nc4cccnc43)cc2)c1	.	.	.	5.36µM*	.
CSc1nc2ccc(NC(=O)c3ccco3)cc2s1	8.2µM*	.	2.51µM*	9.53µM*	2.82µM*
SMILES	ELG1 genotox	SMN2 splice up	Rab9 prom act	FLuc modulator	NPC1 promoter act
COc1ccc(C(=O)N/N=C/c2sc3ccccc3c2O)cc1	?	-95.1%	-41.8%	13.5µM*	-30.5%
O=C(COc1ccccc1)NCCSc1ccccc1	20.6µM*	20.5%	12.2%	26.9µM*	?
CCOc1cccc(C(=O)Nc2nnc(-c3ccco3)s2)c1	?	2.82µM*	3.98µM*	4.78µM*	?
Cc1cc(N2CCCCC2)n2nc(C)c(-c3ccccc3)c2n1	-2.1%	.	7.9%	19µM*	9.2%
CCSc1nnc2c(n1)[nH]c1c(C)cccc12	?	-36.8%	5.62µM*	12µM*	0.4%
CCCCC(=O)Nc1cnc(NC(=O)c2cccs2)cc1C	?	.	2µM*	19µM*	3.16µM*
COc1cc(/C=N/Nc2ccc(Cl)c(C(=O)O)c2)ccc1OC(=O)c1ccc(F)cc1	?	.	?	?	2.82µM*
O=S(=O)(c1cc(-c2nc3ccccc3s2)ccc1Cl)N1CCOCC1	-5.2%	-21.5%	1.4%	-8.7%	-5.5%
O=C(NCCc1c[nH]c2ccccc12)c1cc(Cl)c2c(c1)OCO2	?	.	1.41µM*	23.9µM*	2.51µM*
O=C(Nc1cccc(Cl)c1)Nc1csc([N+](=O)[O-])c1	-7.7%	.	-14.3%	19µM*	-6.4%
NC(=O)N1c2ccccc2C=Cc2ccccc21	1.4%	-24.1%	5.6%[46.1 µM]	-2.5%	2.3%[46.1 µM]
Cc1ccc(C(=O)Nc2ccccc2C(=O)O)cc1S(=O)(=O)N1CCCCCC1	.	?	.	0.953µM*	.
C=CCc1c(C)nc2c(-c3ccccc3)cnn2c1N1CCOCC1	10.3µM*	.	1.58µM*	2.39µM*	2.82µM*
CC(C)(C)n1cnc2cc(NCc3cccs3)ccc21	19.9%	8.91µM*	?	12µM*	?
O=C(/C=C/c1ccco1)Nc1sc2c(c1C(=O)O)CCC2	1.7%	28.2µM*	?	13.5µM*	3.55µM*
Cc1nonc1C1CCCN1Cc1nc(-c2ccccc2Cl)oc1C (stereo not given)	-4.3%	.	-6.0%	-0.4%	-1.8%
CC(C)Cn1c(-c2cccc(Br)c2)nc2ccccc21	.	-11.5%	.	-17.2%	.
CCOC(=O)C1=C(C)C(c2ccccc2OC)NC(=S)N1 (stereo not given)	-3.3%	-7.9%	-5.1%	1.8%	-0.7%
CCn1cc2nc(SCC(=O)Nc3ccc(OC)c(OC)c3)n(Cc3ccc(OC)cc3)c(=O)c2n1	6.8%	.	7.7%	16.9µM*	-0.7%
CCC(C)N(C(=O)COC(=O)Cc1n[nH]c(=O)c2ccccc12)C1CCS(=O)(=O)C1 (stereo not given)	0.4%	-5.1%	-0.9%	1.5%	-1.3%
C=Cc1ccc(C=C)cc1	.	-9.4%	.	.	.
Cc1noc(C)c1C(=O)NCCc1c(C)[nH]c2ccccc12	-2.1%	.	-6.2%	3.9%	-0.6%

Source: PubChem
